Source: PMC5540273 (PLoS ONE, 2017)

Assays:
Settings in all cases: concentration: 1 μM, replicates: in singlicate; n = 1
CDC2L2 = tested on: CDC2L2
CDC2L5 = tested on: T1, CDC2L5
T1 construct: gene CDK13

CDK11 = tested on: T2, CDK11
T2 construct: gene CDK19

CDK2 = tested on: CDK2
CDK3 = tested on: CDK3
CDK4-cyclinD1 = tested on: CDK4-cyclinD1
CDK4-cyclinD3 = tested on: CDK4-cyclinD3
CDK4 = tested on: CDK4
CDK5 = tested on: CDK5
CDK7 = tested on: CDK7
CDK8 = tested on: CDK8
CDK9 = tested on: CDK9
CDKL1 = tested on: CDKL1
CDKL2 = tested on: CDKL2
CDKL3 = tested on: CDKL3
CDKL5 = tested on: CDKL5
CHEK1 = tested on: CHEK1
CHEK2 = tested on: CHEK2
CIT = tested on: CIT
CLK1 = tested on: CLK1
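Also: KINOMEscan kinase panel screen.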

Compound	%Inh (CDC2L2) [%]	%Inh (CDC2L5) [%]	%Inh (CDK11) [%]	%Inh (CDK2) [%]	%Inh (CDK3) [%]	%Inh (CDK4-cyclinD1) [%]	%Inh (CDK4-cyclinD3) [%]	%Inh (CDK4) [%]	%Inh (CDK5) [%]	%Inh (CDK7) [%]	%Inh (CDK8) [%]	%Inh (CDK9) [%]	%Inh (CDKL1) [%]	%Inh (CDKL2) [%]	%Inh (CDKL3) [%]	%Inh (CDKL5) [%]	%Inh (CHEK1) [%]	%Inh (CHEK2) [%]	%Inh (CIT) [%]	%Inh (CLK1) [%]
O=C(Nc1n[nH]c2nc(-c3cccc(O)c3)ccc12)C1CC1 [SB-711805]	0	46	0	38	49	20	25	15	0	23	0	0	30	80	0	9	0	25	21	20
COc1cccc(-c2nc(-c3ccccc3)[nH]c2-c2ccncc2)c1 [SB-610250]	0	0	22	2	24	0	7	0	0	0	30	0	20	23	0	8	0	0	47	29
O=C(Nc1n[nH]c2nc(-c3ccccc3)ccc12)C1CC1 [SB-708999]	0	27	0	45	35	61	0	12	2	10	36	0	2	88	10	0	0	0	7	86
COC(=O)Nc1nc2ccc(Oc3ccc(CC(=O)Nc4cc(C(F)(F)F)ccc4F)cc3)cc2[nH]1 [GW680903]	8	0	0	0	11	27	4	10	0	0	0	0	2	14	0	0	0	20	68	24
Cc1ccc(-c2ccc3occ(-c4ccc(S(C)=O)cc4)c3c2)nn1 (stereo not drawn)	0	24	29	36	4	0	0	0	0	0	0	0	35	0	13	0	0	11	0	0
Cc1ccc(NC(=O)c2ccc(Cl)c(Cl)c2)cc1-c1ccc(C(=O)Nc2ccncc2)cc1 [GSK1398460]	14	0	13	0	5	0	0	0	0	0	0	2	1	13	0	4	22	0	97.6	39
O=C(O)C(F)(F)F.O=c1[nH]ccc2nc(N[C@@H]3CCNC3)nc(Nc3cc(Cl)cc(Cl)c3)c12 [GSK2188764]	24	0	2	0	30	38	23	13	44	85	0	34	37	24	0	0	100	85	67	82
CN(C)CCNS(=O)(=O)c1ccc(-c2ccnc3[nH]ccc23)cc1 [GSK977620]	0	0	5	0	0	0	0	11	0	45	0	0	0	8	0	0	35	27	27	88
Cl.O=C(Nc1ccc(Oc2ccc3[nH]c(NC(=O)c4ccco4)nc3c2)cc1)Nc1cc(C(F)(F)F)ccc1F [GW683134]	1	0	88	0	9	0	0	4	0	78	86	5	8	85	0	0	21	0	96.7	63
